Source: PubChem BioAssay AID1159580 (chemical genetic matrix, 2015)
Several values for one entry are separate records, joined by “and”; a condition that tells them apart may be missing. Equal values may be shown once. Out of some 5,500 compounds screened, about 2,000 (36%) were called active. Inconclusive results (about 18%) are left out. Cut-off read from the data, not from the text of the source: active = normalized growth mostly below about 0.91 (no sharp cut-off); inconclusive = no clear call, values can overlap the other calls; inactive = mostly above about 0.92. This is one part of the list.

Test: chemical genetic growth profiling, strain panel (AID 1159580);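 note: tested at 20 µM; growth read once vehicle control cultures reached saturation at 30 °C; 1 = growth at the plate median or of vehicle wells; lower values mean less growth of the strain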
Conditions: S. cerevisiae deletion strains, growth OD

Measured: normalized growth

Nc1ccc(C(=O)O)cc1
inactive: locus YAL021C, strain ccr4, stronger effect = lower value 0.984 | locus YAL026C, strain drs2, stronger effect = lower value 1.01 | locus YAL030W, strain snc1, stronger effect = lower value 1.01 | locus YBL061C, strain skt5, stronger effect = lower value 1.02 | locus YBR009C, strain hhf1, stronger effect = lower value 0.993 | locus YBR021W, strain FUR4, stronger effect = lower value 1.01 | locus YBR023C, strain chs3, stronger effect = lower value 1.03 | locus YBR171W, strain sec66, stronger effect = lower value 1.02 | locus YBR229C, strain ROT2, stronger effect = lower value 0.996 | locus YBR231C, strain swc5, stronger effect = lower value 1.04 | locus YBR279W, strain paf1, stronger effect = lower value 1.02 | locus YCL011C, strain gbp2, stronger effect = lower value 1.01 | locus YCL016C, strain dcc1, stronger effect = lower value 1.03 | locus YCL029C, strain bik1, stronger effect = lower value 1.01 | locus YCL061C, strain MRC1, stronger effect = lower value 1.02 | locus YCL069W, strain vba3, stronger effect = lower value 1.01 | locus YCR088W, strain abp1, stronger effect = lower value 1.01 | locus YDL005C, strain med2, stronger effect = lower value 1.02 | locus YDL035C, strain GPR1, stronger effect = lower value 1.01 | locus YDL040C, strain nat1, stronger effect = lower value 1.02 | locus YDL074C, strain BRE1, stronger effect = lower value 1.03 | locus YDL101C, strain DUN1, stronger effect = lower value 1.02 | locus YDL134C, strain PPH21, stronger effect = lower value 1.01 | locus YDL185W, strain tfp1, stronger effect = lower value 1.03 | locus YDL192W, strain arf1, stronger effect = lower value 1.01 | locus YDR001C, strain nth1, stronger effect = lower value 1 | locus YDR069C, strain doa4, stronger effect = lower value 1.04 | locus YDR101C, strain arx1, stronger effect = lower value 0.996 | locus YDR137W, strain rgp1, stronger effect = lower value 1.01 | locus YDR159W, strain sac3, stronger effect = lower value 1 | locus YDR162C, strain NBP2, stronger effect = lower value 1.02 | locus YDR195W, strain ref2 1.04 | locus YDR297W, strain sur2, stronger effect = lower value 1.02 | locus YDR318W, strain mcm21, stronger effect = lower value 1.01 | locus YDR334W, strain swr1, stronger effect = lower value 1.01 | locus YDR335W, strain msn5, stronger effect = lower value 1.02 | locus YDR388W, stronger effect = lower value 1.01 | locus YDR392W, strain spt3, stronger effect = lower value 0.972 | locus YDR502C, strain sam2, stronger effect = lower value 1.01 | locus YEL003W, strain gim4, stronger effect = lower value 1.02 | locus YEL037C, strain rad23, stronger effect = lower value 1.01 | locus YEL061C, strain CIN8 (second series), stronger effect = lower value 1.02 | locus YEL061C, strain CIN8, stronger effect = lower value 1 | locus YER015W, strain faa2, stronger effect = lower value 1.04 | locus YER016W, strain bim1, stronger effect = lower value 0.987 | locus YER110C, stronger effect = lower value 1.02 | locus YER111C, strain swi4, stronger effect = lower value 1.03 | locus YER155C, strain BEM2 (second series), stronger effect = lower value 1.04 | locus YER155C, strain BEM2, stronger effect = lower value 0.994 | locus YER167W, strain BCK2, stronger effect = lower value 1.01 | locus YFR010W, strain ubp6, stronger effect = lower value 1.02 | locus YGL078C, strain dbp3, stronger effect = lower value 1 | locus YGL086W, strain mad1, stronger effect = lower value 1 | locus YGL167C, strain pmr1, stronger effect = lower value 1.02 | locus YGL173C, strain kem1, stronger effect = lower value 1.03 | locus YGL227W, strain vid30, stronger effect = lower value 1 | locus YGL240W, strain doc1, stronger effect = lower value 1.03 | locus YGL248W, strain PDE1, stronger effect = lower value 1 | locus YGL253W, strain hxk2, stronger effect = lower value 1.01 | locus YGR078C, strain PAC10, stronger effect = lower value 1 | locus YGR135W, strain pre9, stronger effect = lower value 1.02 | locus YGR252W, strain gcn5, stronger effect = lower value 1.04 | locus YHR027C, strain rpn1, stronger effect = lower value 1.02 | locus YHR030C, strain SLT2, stronger effect = lower value 0.999 and 1.11 | locus YHR079C, strain IRE1 (second series), stronger effect = lower value 1.01 | locus YHR079C, strain IRE1, stronger effect = lower value 1.01 | locus YHR094C, strain hxt1, stronger effect = lower value 1.01 | locus YHR129C, strain ARP1, stronger effect = lower value 1 | locus YHR142W, strain chs7, stronger effect = lower value 0.988 | locus YHR200W, strain rpn10, stronger effect = lower value 1.02 | locus YIL066C, strain RNR3, stronger effect = lower value 1.01 | locus YIL073C, strain SPO22, stronger effect = lower value 1.03 | locus YIL125W, strain kgd1, stronger effect = lower value 1.01 | locus YIR030C, strain dcg1, stronger effect = lower value 1.02 | locus YJL092W, strain hpr5, stronger effect = lower value 1.02 | locus YJL095W, strain BCK1 (second series), stronger effect = lower value 1 | locus YJL095W, strain BCK1, stronger effect = lower value 1.04 and 1.01 | locus YJL115W, strain asf1, stronger effect = lower value 1.02 | locus YJL129C, strain trk1, stronger effect = lower value 1.02 | locus YJL134W, strain LCB3, stronger effect = lower value 1 | locus YJL154C, strain vps35, stronger effect = lower value 1.03 | locus YJL164C, strain tpk1, stronger effect = lower value 1 | locus YJL166W, strain qcr8, stronger effect = lower value 1.06 | locus YJL168C, strain set2, stronger effect = lower value 1.01 | locus YJL187C, strain SWE1 (second series), stronger effect = lower value 1.03 | locus YJL187C, strain SWE1, stronger effect = lower value 1.02 | locus YJR043C, strain POL32, stronger effect = lower value 0.996
